Laboratory results: PubChem BioAssay AID1508600 (Functional Genomics Laboratory (NCATS/FGL), 2020)
Among all 53,000 sequences or so, about 3,700 (7%) were called active.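 Rule for the calls: active = gene knockdowns whose robust z-score for IL-1 alpha signal is at least 2 or at most -2, so actives lie on both sides; inactive = the rest.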 The sample as a whole holds a higher share of actives than the screen did.

Test: Components of the Cytosolic LPS Sensing Pathway: Gene Identification via Genome-wide siRNA Screen;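 note: robust z of the log signal after scaling to non-targeting control siRNA wells of the plate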
Settings: RAW264.7 macrophages, IL-1a HTRF, actives lie on both sides, screened at 100 nM (by protocol), cells primed 5 h with Pam3CSK4 first
In short: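 Using IL-1a HTRF as read-out, the screen measured release from RAW264.7 cells after 48h siRNA knockdown (100 nM), 5 h Pam3CSK4 priming and 24 h cytosolic LipidA. Values were expressed relative to negative-control wells as robust z-scores.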

Sequence	z-score
GGAUGGUCUGCUAUUACAUTT against Phf7	0.832 (inactive)
GCUGGAAUACGGAAAAUGGTT against Gbe1	-1.56 (inactive)
GGUUCAGACAACUCAGUGGTT against Pbx1	0.813 (inactive)
GGUGGAGACAGAAAUCCAATT against Amot	0.23 (inactive)
GGGAUACUACUUUCUAACATT against Rspo3	1.29 (inactive)
GGUGAGAAUGUGCUUCAAUTT against Egr2	-0.0732 (inactive)
CCAAGGAGCAUUCUUUGGUTT against 1700024B05Rik	-0.0487 (inactive)
GGCACGAGGCAGAAUUUUATT against Kctd3	0.696 (inactive)
GGGCUGCUCACAAUUUAUATT against Tmem135	1.17 (inactive)
GCAAUCUCUCCUUUUGUGATT against Olfr1128	0.426 (inactive)
GGUUAAAAUGUUGAUUGCUTT against Ndrg4	-0.654 (inactive)
GCAUCUCCUGCCAAAGCAGTT against Ms4a2	-0.381 (inactive)
GGAGAUACAUUGGUAGGUATT against Idua	-0.469 (inactive)
CCACACACUGAUCAACGUGTT against Unc93b1	0.336 (inactive)
GGAGCAGAAAGAAAUUUCCTT against Gpa33	0.48 (inactive)
GGAGCUGUCCAGGUUUAUUTT against Psmd6	-2.72 (active)
GGCCAACAAGGAAAACAUCTT against Bcas2	1.33 (inactive)
GGAGGUCAGACCAGUUUACTT against Htr3b	2.15 (active)
GGGUCAGAUGGUACCAAGATT against Adamts18	0.0174 (inactive)
GGGACUUAUGUCCAGGAAGTT against Agap3	-1.09 (inactive)
GCCGAGCUCAAUGUGGGUATT against Bsn	1.11 (inactive)
CGAUCGUAUUCAAUGGAAATT against Rims2	-0.998 (inactive)

Sequence	z-score
GGGUGUCUUUCCUGUGUGATT against Pkmyt1	-0.804 (inactive)
CCAAGCCUUAAUAAGUCAATT against Ccp110	-2.52 (active)
GGUGAAGAAAGCGGAAAAGTT against Cstf3	-0.19 (inactive)
GGAAGAAUCUGAUUCGUAATT against Snapc5	-1.28 (inactive)
GGACAAUUGAAAACUGCCUTT against Gpd1	2.95 (active)
CCACAAAGGAAUUCAUGAGTT against Dhx16	-1.41 (inactive)
GGUUUUGUUAAAGAAGACGTT against 4833439L19Rik	-2.25 (active)
GGACCACUAGACCUGAUAATT against Itgb1bp1	0.116 (inactive)
GGAAGUAUGUGUUUCUCAGTT against Prr9	-2.41 (active)
GGAAACAUUAGAAUCUUGUTT against Lin52	-2.23 (active)
GGAGUUGCAUCACUUGCUCTT against BC016579	0.441 (inactive)
GGAUGUCUGACACAAGUGUTT against Olfr390	3.42 (active)
GCCCAGUUUGGUUAUGUAUTT against Yipf7	0.115 (inactive)
UAGUCAUCUUCACUCUCCUTT against Olfr1249	-0.907 (inactive)
CCUUCGUAGCCUGUAUCAUTT against Myadm	-0.173 (inactive)
GGCGAUAUUCUUAAUUAUCTT against Mfsd6	0.735 (inactive)
GGACCUUGUACCCAUUCCUTT against Prr5	1.01 (inactive)
CCUAUUUGUAGGUGAUGUUTT against B3gnt7	-0.445 (inactive)
GGUUUGUAUCUUAAAUGCCTT against Tdpoz4	2.88 (active)
GGAGCUCAAGAGCUGGGUUTT against Tor2a	-1.1 (inactive)
GGAGGUUUUUUUGUUUUGUTT against Serpinb13	-0.614 (inactive)
GGAAUAUGUCACCAACAAGTT against Akap8l	-0.896 (inactive)

Sequence	z-score
GGAGUGACAAAAGAAAUAATT against Nudt12	0.489 (inactive)
GGUGAUCAACAAUGGCAAUTT against Clec4a3	1.26 (inactive)
CGAGAACAGAGGUUUUUAATT against Mxi1	0.0641 (inactive)
GCCACUGUUGUGUAAACUATT against Rap2a	2.01 (active)
GGAUGUCCGGAAGAUGUUUTT against Celf3	-0.284 (inactive)
CCACAUGAUCCUAACUUUGTT against Pqbp1	-0.157 (inactive)
GCCAGGAAUGCUAUUCUCGTT against Lrg1	-2.26 (active)
GGGUACCUGUCCAAGGUCATT against Mfn2	0.849 (inactive)
GGACAUGAGGACUGUAUCATT against Clec4g	-3.2 (active)
GGACAACAGCAAAACAUCUTT against Atoh1	-0.757 (inactive)
GCUCCUAUCCACAAUGCUGTT against Radil	-0.0853 (inactive)
GCUCAGCAAUACUUCCUACTT against Itgal	-0.188 (inactive)
GGACAUUGCCCACAUGACCTT against Rnf227	-0.15 (inactive)
GCAGACAGUAAAUUGGUAATT against Mab21l3	0.915 (inactive)
GGACAAAAAAAUAGAAGGATT against Rrbp1	0.344 (inactive)
GCAACACCAGAGUAUGUUATT against Cldn34b3	0.794 (inactive)
GGAAAAUGGAAUCUUCGGUTT against Pus10	-1.4 (inactive)
GCAAGCACGUCAGAAUCUCTT against Pln	2.32 (active)
GGUCAGAAGAGAUGCCAAUTT against Hcar1	-0.494 (inactive)
CCAGUUUGCACAAGUUUUCTT against Fyco1	1.94 (inactive)
GGAGACCAAAAAGAAAUAATT against Cmas	0.622 (inactive)
GCUACAACCUUGAGAAACUTT against Duoxa2	0.706 (inactive)

Sequence	z-score
GCUACAGAAACCCGGGUAGTT against Jsrp1	-1.46 (inactive)
CCAACUUCGAUGCUGAGAGTT against Anxa2	-1.8 (inactive)
GGGACAAUUGGAAAGGCGATT against Wdr55	0.507 (inactive)
GCAAACUCAAGGCAUACAUTT against A930017M01Rik	4.27 (active)
GCCUGAGGAUCUAUAGAUATT against Prss29	-1.36 (inactive)
GCGACACAUUCGAUCUCAGTT against Mecom	4.11 (active)
GCUCGAGGACUAUAUGAAUTT against Xrcc1	2.03 (active)
GGUUUUAAAGCAAUGAGCATT against Olfr995	-1.2 (inactive)
GGUGACCACUUCAUGUCACTT against Tmem138	-1.28 (inactive)
CCAUCUGUAACGGAUCUGATT against Prorsd1	0.893 (inactive)
GGCAAUAACAUUGCCUCGGTT against Igf1r	0.632 (inactive)
GCUCACUAUGUAAAGAGAATT against Itpk1	0.807 (inactive)
CGCCUACAGCUCUAUCUUATT against 2700062C07Rik	1.05 (inactive)
GCCUAUGACUACCUCGAGUTT against Rhob	-2.01 (active)
GGUCUUCUGAAGAUGGCGUTT against Pja2	1.39 (inactive)
GUUGCCAGAUUUGGAUAUUTT against Abcg5	0.664 (inactive)
GGGAGACCCAAUGUCAUCATT against Dtx3	-1.25 (inactive)
GGGAAAGCAUCGUAGACUCTT against Eid2	0.0738 (inactive)
CGAAUUAAUCUCACAGGAGTT against Vps53	0.44 (inactive)
GGAGAAAUGCCAUUGCGUCTT against Wnt3	0.169 (inactive)
GGCCUAUAUUGAUGAUUUUTT against 4930503L19Rik	2.31 (active)
GGGCUUAUUCUGUUAAUAGTT against Mttp	-0.215 (inactive)

Sequence	z-score
GCCACUUCCUGGAUAAGGATT against Ftl2-ps	-2.88 (active)
GGAGAAGAUUCCAGAAGCCTT against Tcf15	-1.42 (inactive)
GGUUUUCCUGUUCAAUUCUTT against Olfr586	2.4 (active)
GGCAGUUAACACUUAAUGATT against Foxp2	0.609 (inactive)
GGCUGUCGUCAUUGAAGGATT against Ankrd27	-0.771 (inactive)
GGAUAGCUUGAUCAAUCUUTT against Cisd2	-0.13 (inactive)
GGAAUGGGAUUACACCUACTT against Mymk	2.67 (active)
GCUCCUACUGUCCAGCAAUTT against Dusp18	-0.642 (inactive)
GGAACCACACAUGUGUUAATT against Grik2	-0.281 (inactive)
GGAUGUGCCAUUGAAGAUCTT against Atg4c	2.07 (active)
GGAGUGGAAGAAGAAGUAUTT against Agap3	0.177 (inactive)
CGAGAUGUGUGUUAAAGGATT against Utp23	0.934 (inactive)
CGUCGUGGUUGGUAUGUAATT against Sacs	-1.18 (inactive)
GCCGACUGGUUAAAUACAUTT against Nme3	5.79 (active)
GGUGGAGUGAUACGAAGAGTT against Radx	1.21 (inactive)
GCAUAGCAGGAAGGCCUUGTT against Htr6	0.183 (inactive)
GGAUGACAAGGUUAAGCUATT against Golm2	-0.0855 (inactive)
GGUCAAAGUGUAACUUGUUTT against Rwdd4a	-0.0956 (inactive)
GCCAUAAGAUGCUACAGUGTT against Tubb6	1.53 (inactive)
GGUUUCUUAGAUUAGCUAGTT against Map3k12	0.445 (inactive)
